Data from PubChem BioAssay AID1159580 (chemical genetic matrix, 2015).
The whole screen tested about 5,500 compounds, of which about 2,000 (36%) were called active. Another 18% or so got no clear call; they are omitted. Rule as the data show it: active = normalized growth mostly below about 0.91 (no sharp cut-off); inconclusive = no clear call, values can overlap the other calls; inactive = mostly above about 0.92. The list shows a part of the results.

Experiment: chemical genetic growth profiling, strain panel (AID 1159580);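 also: tested at 20 µM; growth read once vehicle control cultures reached saturation at 30 °C; 1 = growth at the plate median or of vehicle wells; lower values mean less growth of the strain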
Settings: growth OD
[1] = S. cerevisiae deletion strains, locus YDR150W, strain NUM1, hits give low values
[2] = S. cerevisiae deletion strains, locus YGR078C, strain PAC10, hits give low values
[3] = S. cerevisiae deletion strains, locus YMR307W, strain GAS1, hits give low values
[4] = S. cerevisiae deletion strains, locus YNL153C, strain GIM3, hits give low values
[5] = S. cerevisiae deletion strains, locus YNL322C, strain KRE1, hits give low values
[6] = S. cerevisiae deletion strains, locus YPL241C, strain CIN2, hits give low values

Measured: normalized growth

CC#CCOC(=O)c1c(C)nc2sc3c(c2c1N)CCC(O)C3 (stereo not given)
inactive: S. cerevisiae deletion strains, locus YAL040C, strain CLN3, hits give low values 1.06 | S. cerevisiae deletion strains, locus YCL061C, strain MRC1 (second series), hits give low values 0.993 | [1] 0.987 | S. cerevisiae deletion strains, locus YDR363W, strain ESC2, hits give low values 1 | S. cerevisiae deletion strains, locus YER002W, strain NOP16, hits give low values 0.971 | [2] 0.982 | [3] 0.994 | [4] 1.18 | S. cerevisiae deletion strains, locus YNL175C, strain NOP13, hits give low values 0.955 | S. cerevisiae deletion strains, locus YNL197C, strain WHI3, hits give low values 0.967 | S. cerevisiae deletion strains, locus YNL224C, strain SQS1, hits give low values 0.971 | [5] 0.982 | S. cerevisiae deletion strains, locus YOR083W, strain WHI5 (second series), hits give low values 0.891 | [6] 0.99

CC1(C)CC2C1(O)CCC1(C)C=CC(O)C21CO (stereo not given)
inactive: S. cerevisiae deletion strains, locus YAL013W, strain DEP1, hits give low values 0.99 | S. cerevisiae deletion strains, locus YBR021W, strain FUR4, hits give low values 1.01 | S. cerevisiae deletion strains, locus YBR229C, strain ROT2, hits give low values 0.995 | S. cerevisiae deletion strains, locus YCL029C, strain bik1, hits give low values 0.975 | S. cerevisiae deletion strains, locus YDL035C, strain GPR1, hits give low values 0.983 | S. cerevisiae deletion strains, locus YDL074C, strain BRE1, hits give low values 1.03 | S. cerevisiae deletion strains, locus YDL101C, strain DUN1, hits give low values 0.998 | S. cerevisiae deletion strains, locus YDL134C, strain PPH21, hits give low values 0.998 | S. cerevisiae deletion strains, locus YDL185W, strain tfp1, hits give low values 0.976 | S. cerevisiae deletion strains, locus YDL192W, strain arf1, hits give low values 0.979 | S. cerevisiae deletion strains, locus YDR101C, strain arx1, hits give low values 1 | [1] 0.987 | S. cerevisiae deletion strains, locus YDR162C, strain NBP2, hits give low values 1.03 | S. cerevisiae deletion strains, locus YDR318W, strain mcm21, hits give low values 0.975 | S. cerevisiae deletion strains, locus YDR388W, hits give low values 0.993 | S. cerevisiae deletion strains, locus YDR502C, strain sam2, hits give low values 1.01 | S. cerevisiae deletion strains, locus YEL061C, strain CIN8, hits give low values 0.992 | S. cerevisiae deletion strains, locus YER110C, hits give low values 0.959 | S. cerevisiae deletion strains, locus YER155C, strain BEM2, hits give low values 0.995 | S. cerevisiae deletion strains, locus YER167W, strain BCK2, hits give low values 0.982 | S. cerevisiae deletion strains, locus YGL078C, strain dbp3, hits give low values 0.994 | S. cerevisiae deletion strains, locus YGL086W, strain mad1, hits give low values 0.969 | S. cerevisiae deletion strains, locus YGL248W, strain PDE1, hits give low values 0.993 | [2] 1.03 | S. cerevisiae deletion strains, locus YGR135W, strain pre9, hits give low values 1.02 | S. cerevisiae deletion strains, locus YGR229C, strain SMI1, hits give low values 1.03 | S. cerevisiae deletion strains, locus YGR252W, strain gcn5, hits give low values 0.995 | S. cerevisiae deletion strains, locus YHR030C, strain SLT2, hits give low values 0.982 | S. cerevisiae deletion strains, locus YHR079C, strain IRE1 (second series), hits give low values 0.988 | S. cerevisiae deletion strains, locus YHR094C, strain hxt1, hits give low values 0.98 | S. cerevisiae deletion strains, locus YHR129C, strain ARP1, hits give low values 0.997 | S. cerevisiae deletion strains, locus YHR200W, strain rpn10, hits give low values 0.984 | S. cerevisiae deletion strains, locus YIL066C, strain RNR3, hits give low values 0.992 | S. cerevisiae deletion strains, locus YIL073C, strain SPO22, hits give low values 0.873 | S. cerevisiae deletion strains, locus YIL125W, strain kgd1, hits give low values 0.976 | S. cerevisiae deletion strains, locus YIR030C, strain dcg1, hits give low values 0.99 | S. cerevisiae deletion strains, locus YJL095W, strain BCK1, hits give low values 1.04 | S. cerevisiae deletion strains, locus YJL134W, strain LCB3, hits give low values 0.992 | S. cerevisiae deletion strains, locus YJL168C, strain set2, hits give low values 0.989 | S. cerevisiae deletion strains, locus YJL187C, strain SWE1 (second series), hits give low values 1 | S. cerevisiae deletion strains, locus YJR043C, strain POL32, hits give low values 0.994 | S. cerevisiae deletion strains, locus YJR075W, strain HOC1, hits give low values 0.988 | S. cerevisiae deletion strains, locus YKL009W, strain mrt4, hits give low values 0.95 | S. cerevisiae deletion strains, locus YKL068W, hits give low values 0.98 | S. cerevisiae deletion strains, locus YKL085W, strain MDH1 (second series), hits give low values 0.976 | S. cerevisiae deletion strains, locus YKL085W, strain MDH1, hits give low values 0.976 | S. cerevisiae deletion strains, locus YKL190W, strain CNB1, hits give low values 0.999 | S. cerevisiae deletion strains, locus YKR001C, strain vps1, hits give low values 1 | S. cerevisiae deletion strains, locus YLR039C, strain RIC1, hits give low values 0.945 | S. cerevisiae deletion strains, locus YLR058C, strain SHM2, hits give low values 0.983 | S. cerevisiae deletion strains, locus YLR102C, strain apc9, hits give low values 0.987 | S. cerevisiae deletion strains, locus YLR262C, strain YPT6, hits give low values 0.936 | S. cerevisiae deletion strains, locus YLR268W, strain sec22, hits give low values 1.02 | S. cerevisiae deletion strains, locus YLR330W, strain CHS5, hits give low values 0.984 | S. cerevisiae deletion strains, locus YLR342W, strain FKS1 (second series), hits give low values 0.994 | S. cerevisiae deletion strains, locus YLR371W, strain rom2, hits give low values 0.969 | S. cerevisiae deletion strains, locus YLR418C, strain cdc73, hits give low values 1.06 | S. cerevisiae deletion strains, locus YML016C, strain PPZ1, hits give low values 0.994 | S. cerevisiae deletion strains, locus YML032C, strain rad52, hits give low values 1.09 | S. cerevisiae deletion strains, locus YML124C, strain tub3, hits give low values 0.988 | S. cerevisiae deletion strains, locus YMR078C, strain ctf18, hits give low values 0.985 | S. cerevisiae deletion strains, locus YMR223W, strain ubp8, hits give low values 0.977 | S. cerevisiae deletion strains, locus YMR263W, strain SAP30, hits give low values 1.01 | [3] 1.08 | S. cerevisiae deletion strains, locus YNL067W, strain RPL9B, hits give low values 1.03 | S. cerevisiae deletion strains, locus YNL128W, strain TEP1, hits give low values 0.996 | [4] 1.03 | S. cerevisiae deletion strains, locus YNL233W, strain BNI4, hits give low values 1.04 | S. cerevisiae deletion strains, locus YNL250W, strain rad50, hits give low values 0.973 | S. cerevisiae deletion strains, locus YNL271C, strain bni1, hits give low values 0.973 | S. cerevisiae deletion strains, locus YNL298W, strain CLA4, hits give low values 0.977 | S. cerevisiae deletion strains, locus YNL307C, strain MCK1, hits give low values 0.999 | [5] 0.981 | S. cerevisiae deletion strains, locus YNR052C, strain pop2, hits give low values 0.963 | S. cerevisiae deletion strains, locus YOL006C, strain TOP1, hits give low values 1.03 | S. cerevisiae deletion strains, locus YOL012C, strain htz1 1.26 | S. cerevisiae deletion strains, locus YOL147C, strain pex11, hits give low values 0.977 | S. cerevisiae deletion strains, locus YOR061W, strain CKA2, hits give low values 0.997 | S. cerevisiae deletion strains, locus YOR069W, strain VPS5, hits give low values 0.994 | S. cerevisiae deletion strains, locus YOR136W, strain idh2, hits give low values 0.984 | S. cerevisiae deletion strains, locus YOR144C, strain elg1, hits give low values 0.984 | S. cerevisiae deletion strains, locus YOR184W, strain ser1, hits give low values 0.965 | S. cerevisiae deletion strains, locus YOR316C, strain cot1, hits give low values 0.991 | S. cerevisiae deletion strains, locus YPL055C, strain LGE1, hits give low values 1.03 | [6] 0.991 | S. cerevisiae deletion strains, locus YPR119W, strain clb2, hits give low values 0.988 | S. cerevisiae deletion strains, locus YPR141C, strain kar3, hits give low values 0.982 | S. cerevisiae deletion strains, locus YPR163C, strain tif3, hits give low values 0.972 | S. cerevisiae deletion strains, locus YPR167C, strain met16, hits give low values 0.994 | S. cerevisiae deletion strains, strain wtn01, hits give low values 1.02 | S. cerevisiae strains, strain wild type, hits give low values 0.993
